# Data from PubChem BioAssay AID2653 (National Center for Advancing Translational Sciences (NCATS), 2010).
# Records with an inconclusive call do not appear. The source made the active and inactive calls. Calls follow the shape of the dose curve; as a rule, active = well fitted curve in the direction sought with a large enough effect; inconclusive = small, poorly fitted or top-dose-only effect, or another doubt; inactive = no such curve, though single readings can be large or run the other way.
# Experiment: Secondary Assay for Activators of Human Pyruvate Kinase M2 isoform - Cell Titer Glo Cytotoxicity for Probe SAR
# Settings: HeLa viability, CellTiter-Glo ATP luminescence, 24 h; series mostly up to 58.2 µM
# Procedure: NIH Chemical Genomics Center [NCGC]
# Matthew G. Vander Heiden, M.D., Ph.D. [Harvard Medical School, 77 Avenue Louis Pasteur, Boston, MA 02115]
# We have identified a series of activators of the M2 isoform of human pyruvate kinase. The assay described here examines the cytotoxicity of these compounds by measuring the total ATP content of Hela cells after 24 hrs of exposure to compound.
# 500 Hela cells/ 4ul in media (DMEM with high glucose, 10% FBS, 1x Pen Strep, 1x NEAA) were dispensed into a white solid 1536-microwell plate with a Thermo Multidrop. The plates were incubated at 37 degrees Celsius for 24 hours. The cells were then treated with compounds using the Kalypsys pin tool, delivering 23 nl of test compounds and the control doxorubicin. The plates were then incubated for an additional 24 hours at 37 degrees C after which 4 ul of Promega Cell-Titer Glo was dispensed using the Thermo Multidrop. The plates were incubated at room temperature for 10 min before reading luminescence on the Perkin Elmer ViewLux with images collected with 2x binning and a 5 sec exposure time.
row,Compound,outcome
1,Cc1c(Cl)cccc1NS(=O)(=O)c1cc2c(cc1Cl)CCC(=O)N2,inactive
2,CC(=O)N1c2ccc(S(=O)(=O)Nc3ccc(C)c(C)c3)cc2CC1C (stereo not given),inactive
3,Cc1ccc(NS(=O)(=O)c2ccc3c(ccn3C)c2)cc1C,inactive
4,O=C1CCc2cc(S(=O)(=O)Nc3ccc(Cl)c(Cl)c3)c(F)cc2N1,inactive
5,CN(C)c1cccc(S(=O)(=O)N2CCCN(S(=O)(=O)c3ccc4c(c3)OCCO4)CC2)c1,inactive
6,CNc1cccc(S(=O)(=O)N2CCCN(S(=O)(=O)c3ccc4c(c3)OCCO4)CC2)c1,inactive
7,Cc1ccc(NS(=O)(=O)c2ccc3c(c2)N(C)C(=O)CO3)cc1C,inactive
8,Cc1ccc2nc(-c3ccc(C)o3)c(Nc3ccc4c(c3)OCO4)n2c1,inactive
9,O=C1CCc2cc(S(=O)(=O)Nc3ccc(F)cc3)ccc2N1,inactive
10,Cc1ccc2nc(-c3ccc(C)o3)c(Nc3ccc(F)cc3)n2c1,inactive
11,Cc1ccc(NS(=O)(=O)c2cc3c(cc2Cl)NC(=O)C3)cc1C,inactive
12,Cc1ccc(NS(=O)(=O)c2cc3c(cc2-c2ccccc2)NC(=O)CO3)cc1C,inactive
13,O=C1CCc2cc(S(=O)(=O)Nc3cccc(B(O)O)c3)ccc2N1,inactive
14,Cc1ccc(NS(=O)(=O)c2cc3c(cc2-c2cn[nH]c2)NC(=O)CO3)cc1C,inactive
15,O=S1(=O)N=C(Oc2ccccc2)c2ccccc21,inactive
16,Cc1ccc(Nc2c(-c3ccc(C)s3)nc3cccc(C)n23)cc1,inactive
17,O=C1CCc2cc(S(=O)(=O)Nc3cccc(F)c3)ccc2N1,inactive
18,CSc1cc2c(s1)c1cnn(Cc3cccc(N)c3)c(=O)c1n2C,inactive
19,O=C1CCc2cc(S(=O)(=O)Nc3ccc(Cl)cc3)ccc2N1,inactive
20,Cc1ccc(NS(=O)(=O)c2ccc3c(c2)NC(=O)CO3)cc1C,inactive

row,Compound,outcome
1,Cc1ccc(NS(=O)(=O)c2ccc3ccccc3c2)cc1C,inactive
2,Cc1ccc(NS(=O)(=O)c2cc3c(cc2C)NC(=O)CO3)cc1C,inactive
3,O=C1c2ccccc2C(=O)N1c1ccncc1,inactive
4,CC(C)Nc1cccc(S(=O)(=O)N2CCCN(S(=O)(=O)c3ccc4c(c3)OCCO4)CC2)c1,inactive
5,O=S1(=O)N=C(Oc2ccccc2Cl)c2ccccc21,inactive
6,Cc1ccc(NS(=O)(=O)c2ccc3c(c2)CCC(C)(C)O3)cc1C,inactive
7,COc1ccccc1NS(=O)(=O)c1ccc2c(c1)CCC(=O)N2,inactive
8,O=C1CCc2cc(S(=O)(=O)Nc3cccnc3)ccc2N1,inactive
9,Cc1ccc2nc(-c3ccc(C)o3)c(Nc3ccc(Cl)cc3)n2c1,inactive
10,O=C1c2ccccc2C(=O)N1c1cccc2ccncc12,inactive
11,Cc1ccc(NS(=O)(=O)c2cc3c(cc2Cl)CCC(=O)N3)cc1C,inactive
12,CC(=O)N1CCCc2cc(S(=O)(=O)Nc3ccc(C)c(C)c3)ccc21,inactive
13,COc1cccc(OC2=NS(=O)(=O)c3ccccc32)c1,inactive
14,Cc1ccc(C)c(OC2=NS(=O)(=O)c3ccccc32)c1,inactive
15,Cc1cc2c(s1)c1cnn(Cc3ccccc3F)c(=O)c1n2C,inactive
16,Cc1ccc(Nc2c(-c3ccc(C)o3)nc3ccccn23)cc1,inactive
17,O=C1CCc2cc(S(=O)(=O)Nc3ccc4c(c3)OCCO4)ccc2N1,inactive
18,Cc1ccc(NS(=O)(=O)c2cc3c(cc2F)NC(=O)CC3)cc1C,inactive
19,Cc1cc(N2C(=O)c3ccccc3C2=O)no1,inactive
20,COc1cc(N2C(=O)c3ccccc3C2=O)c2ncccc2c1,inactive
